# Assay results as given in PubChem BioAssay (EPA / NIEHS).
# Calls of active or inactive are those of the source. The calls were made as follows: active = hit-call score of the fitted dose curve at least 0.9, where 1 is the maximum; inactive = score below 0.9.
# Experiment: ATG_BRE_CIS: Attagene CIS-FACTORIAL HepG2 Assay for human Bone Morphogenetic Protein (BMP) Response Element (BRE) (AID 2282933)
# Settings: HepG2 BMP response element reporter, Attagene transcription factor profiling; actives raise or lower the signal
# Method: ATG_CIS is a cell-based, multiplexed-readout assay that uses HepG2, a human liver cell line, with measurements taken at 24 hours after chemical dosing in a 24-well plate.ATG_BRE_CIS is one of 52 assay component(s) measured or calculated from the ATG_CIS assay. It is designed to make measurements of mRNA induction, a form of inducible reporter, as detected with fluorescence intensity signals by Reverse transcription polymerase chain reaction (RT-PCR) and Capillary electrophoresis technology.Data from the assay component ATG_BRE_CIS was analyzed into 1 assay endpoint. This assay endpoint, ATG_BRE_CIS, was analyzed with bidirectional fitting relative to DMSO as the negative control and baseline of activity. Using a type of inducible reporter, measures of mRNA for gain or loss-of-signal activity can be used to understand the reporter gene at the transcription factor-level as they relate to the gene SMAD1. Furthermore, this assay endpoint can be referred to as a primary readout, because this assay has produced multiple assay endpoints where this one serves a reporter gene function. To generalize the intended target to other relatable targets, this assay endpoint is annotated to the dna binding intended target family, where the subfamily is Smad protein.
# Human liver HepG2 cells are transiently transfected with multiple reporter transcription units (MRTUs) in 6-well plates using FuGene 6 reagent (Roche; 3 ml FuGene/1 mg DNA). The MRTU constructs are regulated by a cis-regulating element (promoter). […] A major difference between the CIS and TRANS system is that in CIS activities of endogenous TFs are measured, whereas the TRANS assay evaluates changes in activities of exogenous, chimeric NR-Gal4 proteins. […] At the end of 24 hour incubation, total RNA was isolated using TriZol reagent (Invitrogen). The isolated RNA is then reverse-transcribed using oligo(dT) primer and Mo-MLV reverse transcriptase (Invitrogen) with DNAse I (Ambion) treatment for 30 min. The one-tenth of the produced cDNA was amplified by PCR using Taq DNA polymerase (Invitrogen) and two reporter sequence-specific primers. The PCR products were fluorescently labeled by primer extension with 6-arboxyfluorescein (6-FAM) 5'-labeled reporter sequence-specific primer (2 min at 95 C, 20 s at 68 C and 10 min at 72 C) and these products were digested with 5U of HpaI (New England Biolabs) for 2h at 37 C. The fragments were purified using Qiaquick PCR columns (Qiagen), analyzed on an ABI 3130xL genetic analyzer (Applied Biosystems) with peak positions identified by using a set of X-rhodamine (ROX)-labeled MapMarker1000 molecular weight standards (BioVentures). The raw capillary electrophoresis data was processed using Attagraph software (Attagene).
Structure (SMILES),outcome,AC50
Nc1ccc(O)c([N+](=O)[O-])c1,inactive,–
COc1cc(C)ccc1O,inactive,–
CCCc1ccc(O)c(OC)c1,inactive,–
CCCCCCCCCCCC(C)=O,inactive,–
CCc1occc(=O)c1O,inactive,–
C=CC(=O)O[C@H]1C[C@@H]2CC[C@@]1(C)C2(C)C,inactive,–
CCN1CCCC1=O,inactive,–
CCCCCCC=O,inactive,–
CC=C(C)C(C)=O,inactive,–
CCCCCCO,inactive,–
CCCCC(C=O)CC (stereo not given),inactive,–
O=C(OCc1ccccc1)c1ccc(O)cc1,–,123 µM (active)
CCCCNS(=O)(=O)c1ccccc1,inactive,–
CC1CC(=O)CC(C)(C)C1 (stereo not given),inactive,–
O=C(Cl)c1ccc(C(=O)Cl)cc1,inactive,–
CC(C)(c1ccccc1)c1ccc(Nc2ccc(C(C)(C)c3ccccc3)cc2)cc1,inactive,–
CC(C)OC(=O)c1ccccc1,inactive,–
Cc1cc(=O)[nH]c(=O)[nH]1,inactive,–
CC(C)c1ccc2ncccc2c1,inactive,–
C=C(C)[C@@H]1CC=C(C)CC1,inactive,–

Structure (SMILES),outcome,AC50
C=CCCCCCCCCOC(C)=O,inactive,–
Clc1cccnc1,inactive,–
CC(C)(C)N,inactive,–
CCC(C)(O)CCCC(C)C (stereo not given),inactive,–
CCCCC(=O)O,inactive,–
O=C(O)C1CCC(C(=O)O)CC1 (stereo not given),inactive,–
CC(C)C(=O)OCCOc1ccccc1,inactive,–
CC12CCC(CC1)C(C)(C)O2,inactive,–
NC(=O)Nc1ccccc1,inactive,–
C=C(C)C(=O)OCC(O)COc1ccc(C(C)(C)c2ccc(OCC(O)COC(=O)C(=C)C)cc2)cc1 (stereo not given),–,24.8 µM (active)
CC(C)(C)C1CCC(=O)CC1,inactive,–
C=CCNCC=C,inactive,–
CCCC(C)C(=O)OCC (stereo not given),inactive,–
COC(C=C(C)CCC=C(C)C)OC,inactive,–
CC(CC=O)CC(C)(C)C (stereo not given),inactive,–
Cc1ccc([N+](=O)[O-])cc1N,inactive,–
CCCCCC(=O)OCC,inactive,–
O=C1CCCN1C1CCCCC1,inactive,–
CCOC(=O)C1=NN(c2ccc(Cl)cc2Cl)C(C)(C(=O)OCC)C1 (stereo not given),inactive,–
Nc1nc(N)nc(-c2ccccc2)n1,inactive,–
